Rows were chosen to be rich in hits. Some 3.3% of all compounds tested hit in one or more screens of this group.
Bead autofluor: flagged as autofluorescent in microsphere protease counterscreen | compound autofluorescence counterscreen, microsphere flow cytometry; hits give high values | fluorescence intensity (concentration not given with the values) | 3.1% of 360,000 active; in the data active = fluorescence intensity above about 16000; inconclusive = no clear call, values can overlap the other calls
Anthrax LF inh2: blocks Bacillus anthracis lethal factor protease; P15917; multiplex microsphere protease cleavage assay, LF; inhibition, % at 10 µM; 0.12% of 360,000 active; AID 588501; note: plate controls were buffer without enzyme for full effect and enzyme alone for no effect
BoNT F protease: inhibitors of Botulinum neurotoxin F light chain protease; 0.22% of 360,000 active; Multiplex microsphere protease cleavage assay, flow cytometry; inhibition, % at 10 µM; in the data active = inhibition above about 35%, passing the limit was not always enough; inconclusive = no clear call, values can overlap the other calls; note: plate controls were buffer without enzyme for full effect and enzyme alone for no effect
MazF activator: activators of E. coli MazEF toxin-antitoxin RNase; activation, % at 20 µM; P0AE70; AID 504720; 0.32% of 350,000 active; FAM/BHQ RNA-DNA oligo cleavage fluorescence, 5 h; in the data active = activation above about 50%
Target sequence (P0AE70 whole entry, looked up): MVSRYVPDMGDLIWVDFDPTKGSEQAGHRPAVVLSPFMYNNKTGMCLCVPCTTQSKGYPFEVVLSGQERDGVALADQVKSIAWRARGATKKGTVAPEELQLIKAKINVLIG
BoNT-A LC inh2: inhibitors of Botulinum neurotoxin A light chain protease; multiplex microsphere protease substrate cleavage, flow cytometry; 0.17% of 360,000 active; inhibition, % at 10 µM; note: plate controls were buffer without enzyme for full effect and enzyme alone for no effect
SSB-PriA inh: K. pneumoniae PriA-SSBct interaction inhibition; AID 1272365; 0.6% of 430,000 active; inhibition, % at 33 µM; AlphaScreen SSBct-PriA binding, biotinylated peptide; in the data active = inhibition mostly above about 37%, no sharp cut-off; inactive = mostly below about 20%;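 note: plate controls were negative control peptide for no effect and reference peptide for full effect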
* hit, by the source's call; ? = inconclusive; / = no result given. Cut-off read from the data, not from the text of the source, unless noted: active = inhibition above about 30%; inconclusive = no clear call, values can overlap the other calls; inactive = below that.

SMILES	Bead autofluor	Anthrax LF inh2	BoNT F protease	MazF activator	BoNT-A LC inh2	SSB-PriA inh
Nc1ccc(/C=C/c2ccccc2)cc1	/	/	/	/	/	40*
Cc1cccc(-n2ncc3c(N4CCCc5ccccc54)ncnc32)c1	20241*	-6	0	-3	1	-32
Cc1cc(C)cc(NC(=O)CS(=O)(=O)c2cn(CC(=O)N3CCCC3)c3ccccc23)c1	/	/	/	/	/	50*
CC(OC(=O)CN(C)S(=O)(=O)c1ccc(Cl)cc1)C(=O)Nc1ncc(Cl)cc1Cl (centres undefined)	23244*	-1	-2	3	0	-12
CCOC(=O)C(C)C(C)=NNc1ccc([N+](=O)[O-])cc1[N+](=O)[O-] (centres undefined)	/	/	/	/	/	67*
CCc1cccc(NC(=O)CNC(=O)N2CC(=O)Nc3ccccc32)c1	5781	-1	2	3	1	-14
Cc1ccc(C)c(NC(=O)C2CCC(C)(C(=O)O)C2(C)C)c1 (centres undefined)	24078*	-1	-6	5	-4	0
COc1cc2c(cc1OC)C(c1cc3cc(OC)c(OC)cc3[nH]c1=O)N(C(=O)C1CC1)CC2 (centres undefined)	20442*	-3	0	3	1	4
Cn1c(=O)cc(OCC(=O)N2CCN(c3cccc(C(F)(F)F)c3)CC2)c2ccccc21	20645*	-5	1	-5	2	-8
NNC(=O)C=C1CCN(c2ncc(C(F)(F)F)cc2Cl)CC1	20786*	-8	2	1	2	-16
O=C(Nc1cccnc1)c1ccc(=O)n(Cc2ccc(F)cc2)n1	/	/	/	/	/	-7
O=C(NCc1ccc2c(c1)OCO2)c1ccc(COc2cc(Cl)ccc2Cl)o1	18111*	1	18	-3	10	-12
CC(=O)c1c(C)[nH]c(C(=O)COc2cc(C)cc(C)c2)c1C	21911*	-5	0	1	2	-15
CCOC(=O)c1ccc(NC(=O)CSc2nccn3nc(-c4ccc(F)cc4)cc23)cc1	/	/	/	/	/	-29
CCOc1ccccc1C(=O)NCC[C@H](O)c1ccccc1	/	/	/	/	/	43*
O=C(O)COc1ccc2c3c(c(=O)oc2c1)CCCC3	4477	0	5	9	0	1
O=C(c1c(F)cccc1Cl)N1CC(c2nc(-c3ccco3)no2)C1	/	/	/	/	/	-10
Clc1ccccc1-c1nc(-c2ccccc2)n[nH]1	24108*	-1	-1	-2	-1	-2
CN(C)c1ccc(C(=S)N2CCN(C(=S)c3cccc([N+](=O)[O-])c3)CC2)cc1	/	/	/	/	/	-16
COc1ccc(-c2csc(NC(=O)C3CCN(S(=O)(=O)c4ccc(Cl)cc4)CC3)n2)cc1C	/	/	/	/	/	-12
COc1ccccc1N(CN1CCCC1=O)C(=O)COc1ccccc1	16310*	0	-3	-8	0	2
O=C(CSc1nc2c(c(=O)n1-c1ccc(F)cc1)SCC2)NC[C@H]1CCCO1	/	/	/	/	/	-13
O=C(CSc1nnc(-c2ccccc2)o1)Nc1nc(-c2ccccc2)ns1	/	/	/	/	/	2
CCOc1ccc(N(Cc2cc3ccc(C)cc3[nH]c2=O)S(C)(=O)=O)cc1	22539*	-1	3	-1	2	-19
O=[N+]([O-])c1ccc(O)c(/C=N/Nc2ccccn2)c1	2089	7	67*	2	21	/
SMILES	Bead autofluor	Anthrax LF inh2	BoNT F protease	MazF activator	BoNT-A LC inh2	SSB-PriA inh
CCc1nnc(NC(=O)CCc2c(C)[nH]c(=O)n(C)c2=O)s1	/	/	/	/	/	-4
CCOC(=O)CSC1=NC(=O)/C(=C/c2ccc(Br)cc2)S1	4453	-8	-5	-33	-2	-1
COc1ccc2cc(C(C)=NNC(=O)c3cc(-c4cccnc4)nc4ccccc34)ccc2c1	/	/	/	/	/	-3
COC(=O)c1ccccc1NC(=O)NCc1ccncc1	2647	-1	-2	114*	0	-13
Cc1ccsc1[C@@H](O)CNC(=O)NCc1ccccc1	/	/	/	/	/	-3
CC(C)Oc1cccc(-c2cc(C(=O)NN3CCOCC3)c3ccccc3n2)c1	5636	-4	8	2	0	0
CCOc1cc(S(=O)(=O)NC2CCCCC2)ccc1F	22695*	-9	0	3	2	-4
Nc1cc(SCc2ccc(Cl)cc2Cl)ncn1	3910	-4	6	56*	-1	2
O=C(CCn1cnc2ccccc2c1=O)N1CC(c2nc(-c3ccco3)no2)C1	/	/	/	/	/	-11
Cc1cc(Br)cc2cccnc12	/	/	/	/	/	34
Cc1cccc(OCc2nnc(SCC(=O)N3CCCC3)n2C)c1	16407*	0	4	2	0	-6
CN(C)/C(CN1CCN(C=O)CC1)=C1\N=C(c2ccccc2)OC1=O	23334*	2	1	4	1	8
CN1CCN(C(CNS(=O)(=O)Cc2ccccc2)c2ccsc2)CC1 (centres undefined)	/	/	/	/	/	-14
COc1cccc(Cn2c(=S)[nH]c3ccc(N4CCOCC4)cc3c2=O)c1	20640*	-1	-3	6	-3	-5
O=C(OCC#CCSc1nnc(-c2cccc3ccccc23)o1)c1ccco1	20284*	-2	-4	-1	?	-21
O=C(Nc1ccc(-c2nc3cccnc3s2)cc1)c1ccc2c(c1)OCO2	/	/	/	/	/	4
c1ccc(-n2cnc3cc(NCc4cccs4)ccc32)cc1	23254*	-3	-7	3	?	32
CN(C(=O)COc1ccccc1)C1CCS(=O)(=O)C1 (centres undefined)	2490	0	1	-5	0	-12
Cc1cc(C)c(S(=O)(=O)N2CCN(C(=O)Cc3ccccc3)CC2)c(C)c1	/	/	/	/	/	4
CC[C@H](C)/C=C(C)/C=C/C1=CC2=C(Cl)C(=O)[C@@](C)(OC(C)=O)C(=O)C2=CO1	5823	3	1	-45	-1	/
Cc1nc2c(ccc3nc(NC(=O)c4ccc5c(c4)OCCO5)sc32)s1	10309	-4	-7	73*	-2	-1
CC(C)(C)C(=O)Nc1ccccc1C(=O)NCCCn1ccnc1	4616	-3	-6	5	0	51*
Cc1cc(C(=O)N/N=C/c2ccc(-c3cccc(Cl)c3Cl)o2)n[nH]1	2124	0	3	51*	0	/
Cn1c(CO)cnc1SCc1ccc(F)cc1	4641	-4	0	-2	0	1
O=C(NC1CCCCC1)C1CCN(C(=O)NCc2ccccc2)CC1	16321*	-2	2	2	1	-5
SMILES	Bead autofluor	Anthrax LF inh2	BoNT F protease	MazF activator	BoNT-A LC inh2	SSB-PriA inh
CN(C)c1ccc(C(=O)Nc2nnc(-c3ccc4c(c3)OCCO4)o2)cc1	/	/	/	/	/	-11
CN(Cc1ccccc1)C(=O)NC1CCCCC1	22110*	1	-11	-4	?	-10
COc1ccc(C(=O)NN=C(C)Cn2cnc([N+](=O)[O-])n2)cc1	/	/	/	/	/	-10
CC1=C(C(N)=O)[C@H](c2ccc(OC(F)F)cc2)n2ncnc2N1	/	/	/	/	/	-2
CCCc1[nH]nc2c1C1(C(=O)N(Cc3ccccc3)c3ccccc31)C(C(=O)OC)=C(N)O2 (centres undefined)	17223*	-15	9	1	8	22
Cc1ccc(C(O)=C2C(=O)C(=O)N(CC(C)O)C2c2ccccn2)cc1 (centres undefined)	/	/	/	/	/	16
Cc1cc(C)n(-c2nc(N(c3ccccc3)c3ccccc3)nc(-n3nc(C)cc3C)n2)n1	17611*	-2	-5	-15	-7	-15
O=C(CCC(=O)c1ccccc1)Nc1ccc(-n2ccnc2)nc1	/	/	/	/	/	6
O=C(Nc1ccccn1)C1CCN(S(=O)(=O)c2cccs2)CC1	9759	0	-4	6	-1	-15

Compound activity as filed in PubChem BioAssay.
